Twelve compounds from PubChem BioAssay (Tox21) can be followed below.

The nature of experiment [1]: qHTS assay to identify small molecule antagonists of the glucocorticoid receptor (GR) signaling pathway - cell viability counter screen (AID 720693). Also: nearly all actives have a fitted effect of over 55% in size. Also: potency is read from the fitted curve at half-maximal effect. The conditions noted are these: GR-bla HeLa viability, CellTiter-Glo luminescence, 18 h, with 5 nM dexamethasone present; series mostly up to 58.5 µM. (In general: qHTS replaces the single test concentration by a dilution series.)

The nature of experiment [2]: qHTS assay for identifying genotoxic compounds that show differential cytotoxicity against isogenic chicken DT40 cell lines with known DNA damage response pathways - wild type cell line (AID 743012). Also: nearly all actives have a fitted effect of over 60% in size. Also: potency is read from the fitted curve at half-maximal effect. The following applies: DT40 wild type chicken cells viability, CellTiter-Glo, 40 h; series mostly up to 68.4 µM. A digest of the protocol:
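Using parental DT40 (300 cells/well), compounds delivered in DMSO incubate 40 h at 37 C/5% CO2. CellTiter-Glo reagent then stands 30 min at room temperature, and luminescence gives cell viability.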

Experiment [3] in a line: qHTS assay for identifying genotoxic compounds that show differential cytotoxicity against isogenic chicken DT40 cell lines with known DNA damage response pathways - Rad54/Ku70 mutant cell line (AID 743015). Also: nearly all actives have a fitted effect of over 60% in size. Also: potency is read from the fitted curve at half-maximal effect. The conditions noted are these: DT40 Rad54/Ku70 mutant viability, CellTiter-Glo, 40 h; series mostly up to 66.8 µM.
The nature of experiment [4]: qHTS assay to identify small molecule antagonists of the androgen receptor (AR) signaling pathway using the MDA cell line - cell viability counter screen (AID 743041; also: nearly all actives have a fitted effect of over 45% in size). The following applies: MDA-kb2 viability, CellTiter-Fluor, 16 h, cells co-treated with R1881 androgen agonist; series mostly up to 70.3 µM. A digest of the protocol: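 Viability counter screen run alongside the AR antagonist reporter: cells seeded 5 h before compound, R1881 added, 16 h incubation at 37C without CO2, fluorescent CellTiter-Fluor signal quantified.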

Experiment [5] can be described thus: qHTS assay to identify small molecule antagonists of the thyroid receptor (TR) signaling pathway - cell viability counter screen (AID 743064). Also: nearly all actives have a fitted effect of over 50% in size. Also: potency is read from the fitted curve at half-maximal effect. The conditions noted are these: GH3.TRE-Luc viability, CellTiter-Fluor, 24 h; series mostly up to 70.3 µM. A digest of the protocol:
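Rat GH3 pituitary tumor cells stably expressing two TR response elements driving luciferase were plated, rested 4 h, then dosed with library compounds and T3 (1 nM final). After 23.5 h at 37 °C, CellTiter-Fluor was added for 30 min and fluorescence recorded.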

A short description of experiment [6]: qHTS assay to identify small molecule antagonists of the androgen receptor (AR) signaling pathway - cell viability counter screen (AID 743033; also: nearly all actives have a fitted effect of over 45% in size; also: potency is read from the fitted curve at half-maximal effect). The conditions noted are these: AR-bla HEK293 viability, CellTiter-Glo luminescence, 16 h; series mostly up to 58.5 µM.
The nature of experiment [7]: qHTS assay for identifying genotoxic compounds that show differential cytotoxicity against isogenic chicken DT40 cell lines with known DNA damage response pathways - Rev3 mutant cell line (AID 743014). Also: potency is read from the fitted curve at half-maximal effect; nearly all actives have a fitted effect of over 55% in size. The following applies: chicken DT40 Rev3-/- viability, CellTiter-Glo, 40 h; series mostly up to 68.4 µM.
In experiment [8] the target is Androgen receptor (Homo sapiens) (UniProt P10275). Briefly: qHTS assay to identify small molecule antagonists of the androgen receptor (AR) signaling pathway using the MDA cell line (AID 743042; also: nearly all actives have a fitted effect of over 55% in size). The conditions noted are these: MDA-kb2 AR-luc, MMTV luciferase, R1881 antagonist, 16 h; series mostly up to 70.3 µM. A digest of the protocol: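 MDA-kb2 cells (human breast carcinoma, stably carrying an MMTV-luciferase reporter responsive to AR and GR) were plated at 3,000 cells/well and preincubated 5 hr at 37C, then given compound plus R1881 agonist for 16 h. ONE-Glo luminescence was read.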
Androgen receptor (Homo sapiens), sequence (P10275 whole entry, looked up): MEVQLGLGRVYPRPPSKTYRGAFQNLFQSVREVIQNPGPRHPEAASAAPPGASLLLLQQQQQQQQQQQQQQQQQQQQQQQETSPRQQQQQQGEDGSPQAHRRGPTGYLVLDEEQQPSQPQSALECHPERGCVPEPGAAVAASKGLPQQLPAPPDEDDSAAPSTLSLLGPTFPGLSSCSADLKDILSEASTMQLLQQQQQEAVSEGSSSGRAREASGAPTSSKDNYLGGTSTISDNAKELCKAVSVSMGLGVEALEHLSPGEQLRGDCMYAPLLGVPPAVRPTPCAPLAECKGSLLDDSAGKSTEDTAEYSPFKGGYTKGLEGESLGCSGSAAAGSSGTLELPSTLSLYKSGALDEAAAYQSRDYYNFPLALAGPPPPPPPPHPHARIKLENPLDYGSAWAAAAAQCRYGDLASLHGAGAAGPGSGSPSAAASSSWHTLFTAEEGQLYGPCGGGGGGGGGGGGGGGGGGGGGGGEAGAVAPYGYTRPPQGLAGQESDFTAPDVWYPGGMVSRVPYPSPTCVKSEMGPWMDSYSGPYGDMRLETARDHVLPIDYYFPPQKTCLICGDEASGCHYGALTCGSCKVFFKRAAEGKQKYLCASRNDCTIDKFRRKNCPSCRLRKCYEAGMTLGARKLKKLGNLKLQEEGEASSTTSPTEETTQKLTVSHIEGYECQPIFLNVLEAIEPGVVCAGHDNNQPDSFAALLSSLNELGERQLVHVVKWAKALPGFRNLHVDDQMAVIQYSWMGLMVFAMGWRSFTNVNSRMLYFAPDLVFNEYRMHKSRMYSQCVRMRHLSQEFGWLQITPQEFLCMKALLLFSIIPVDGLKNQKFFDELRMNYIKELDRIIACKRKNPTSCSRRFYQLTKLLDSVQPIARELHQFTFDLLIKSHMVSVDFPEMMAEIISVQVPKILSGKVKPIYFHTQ

Experiment [9] has the same target. Description: qHTS assay to identify small molecule agonists of the androgen receptor (AR) signaling pathway (AID 743036; active = well fitted activation curve with a large enough effect in the signal ratio in the repeat runs, with a control signal flat, not every such curve was filed as active; the % refers to the signal ratio). The following applies: HEK293 AR-UAS-bla GripTite, beta-lactamase FRET ratio, 16 h; series mostly up to 62.4 µM. An outline of the steps: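 Quantitative HTS of the Tox21 10K library in HEK293 cells bearing a stably integrated UAS-controlled beta-lactamase reporter. Compound exposure lasted 16 h at 37C. Reporter activity was detected by FRET substrate fluorescence after 2 h at room temperature.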

The target is the same in experiment [10]. Description: qHTS assay to identify small molecule agonists of the androgen receptor (AR) signaling pathway using the MDA cell line (AID 743040; also: nearly all actives have a fitted effect of over 20% in size). The conditions noted are these: MDA-kb2 AR-luc cells, MMTV luciferase, 16 h, stronger effect = higher value; series mostly up to 70.3 µM. An outline of the steps:
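Luminescence from ONE-Glo, read after 30 min at room temperature, reflects MMTV-driven luciferase in MDA-kb2 cells (AR- and GR-responsive). Treatment lasted 16 h at 37C, 0% CO2.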

Inconclusive results are not listed. The source made the active and inactive calls. Unless noted, calls follow the shape of the dose curve; as a rule, active = well fitted curve in the direction sought with a large enough effect in the repeat runs; inconclusive = weak or mixed curves; inactive = no such curve, though single readings can be large; an effect the other way counts as inactive or inconclusive.

On to `C[C@@H](CN(C)C)CN1c2ccccc2Sc2ccccc21`, for which the Potency entry in [1] and in [4] was “inactive” throughout. In addition, the Potency is 11.4 µM (active) in experiment [2], 11.4 µM (active) in experiment [3] and 4.03 µM (active) in [5].
Regarding `O=C(O)c1ccc(OCCCOc2ccc(C(=O)O)cc2)cc1`, the Potency result in [1], in [2], in experiment [3], in experiment [6], in experiment [4] and in [5] was “inactive” each time.
Take `CCOC(=O)[C@H](CCc1ccccc1)N[C@@H](C)C(=O)N(CC(=O)O)C1Cc2ccccc2C1`: the Potency entry in experiment [1] and in [4] was “inactive” each time. Further, the figures for the Potency in experiment [2] and in experiment [3] were 21.1 µM (active) and 23.7 µM (active), respectively.
Turning to `CCOC(C)=O`, the Potency entry in [1], in experiment [2], in experiment [3], in experiment [6], in experiment [4] and in experiment [5] was “inactive” in each case.
With `O=c1cc(-c2ccccc2)oc2ccc3ccccc3c12`, the results for the Potency in [1], in experiment [7] and in experiment [6] were 54.9 µM (active), 15.4 µM (active) and 21.9 µM (active), respectively. Further, the Potency result in experiment [4], in experiment [8] and in experiment [5] was “inactive” throughout.
Take `CN1C(C(=O)Nc2ccccn2)=C(O)c2sccc2S1(=O)=O`: the Potency entry in [1], in [2], in experiment [3], in experiment [4] and in experiment [5] was “inactive” each time.
Regarding `C=C/C(C)=C/C/C=C(\C)CCC=C(C)C`, the Potency entry in experiment [1], in experiment [6] and in experiment [4] was “inactive” in each case. The Potency in experiment [7] was 61.1 µM (active); in experiment [3] it was 48.6 µM (active).
As to `O=C=Nc1ccc(Cl)c(Cl)c1`, the Potency result in experiment [1], in experiment [3], in experiment [6] and in experiment [4] was “inactive” in each case.
On to `C=CCc1ccccc1OCC(O)CNC(C)C` (stereo unspecified), for which the Potency entry in experiment [1], in experiment [2], in [6], in experiment [4] and in [8] was “inactive” in each case. In addition, the outcome in [9] and in experiment [10] was inactive.
As for `Nc1nc2ccc([N+](=O)[O-])cc2s1`, the Potency result in [1], in experiment [6] and in experiment [8] was “inactive” each time. Moreover, the Potency in [7] was 64.8 µM (active). Besides, in [10], the outcome was inactive.
As for `Brc1cc(Br)c(Oc2cc(Br)c(Br)cc2Br)cc1Br`, the Potency result in experiment [1], in experiment [2], in [4] and in experiment [5] was “inactive” in each case.
For the compound `c1ccc2sc(SN(C3CCCCC3)C3CCCCC3)nc2c1`, the Potency result in experiment [1], in [2], in [6] and in [4] was “inactive” throughout.
